Assay outcomes: PubChem BioAssay, National Center for Advancing Translational Sciences (NCATS)
JMJD2A Tudor: qHTS Assay for Inhibitors of JMJD2A-Tudor Domain | Potency, µM (top dose mostly 114 µM), without a hit: top-dose activity change, negative = inhibition, most hits filed as inhibitors | AID 504339, 2011 | AlphaScreen JMJD2A-Tudor / H3K4me3 peptide binding | Lysine-specific demethylase 4A (Homo sapiens), O75164 | 4.4% of 390,000 active; also: % is scaled to controls: 0 for no effect and ±100 for the full control effect; nearly all actives have a fitted effect of over 50% in size
G9a block: qHTS Assay for Inhibitors of Histone Lysine Methyltransferase G9a; 8.8% of 350,000 active; Histone-lysine N-methyltransferase EHMT2 (Homo sapiens), Q96KQ7; G9a H3K9 monomethylation, AlphaScreen, 2 h; Potency, µM (highest dose often 102 µM), for inactives: top-dose activity, negative = inhibition, hits mostly inhibitors; also: % is scaled to controls: 0 for no effect and ±100 for the full control effect; nearly all actives have a fitted effect of over 75% in size
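Readings reflect AlphaScreen signal from monomethyl-H3K9 antibody detection. HMT at 20 nM; substrate b-H3K9 500 nM; cofactor SAM 20 uM; 2 h RT reaction; compounds tested as titrations in qHTS with 15 min preincubation.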
PLK1 PBD block: qHTS for Inhibitors of PLK1-PDB (polo-like kinase 1 - polo-box domain): Primary Screen; Plk1 PBD binding of FITC phosphopeptide, fluorescence polarization; 2.8% of 360,000 active; AID 720504, 2013; Potency, µM, for the others: max response, negative = inhibition, hits mostly inhibitors; also: series mostly up to about 57 µM; % is scaled to controls: 0 for no effect and ±100 for the full control effect; nearly all actives have a fitted effect of over 65% in size
Target sequence (P53350 whole entry, looked up, the tested form may be a part): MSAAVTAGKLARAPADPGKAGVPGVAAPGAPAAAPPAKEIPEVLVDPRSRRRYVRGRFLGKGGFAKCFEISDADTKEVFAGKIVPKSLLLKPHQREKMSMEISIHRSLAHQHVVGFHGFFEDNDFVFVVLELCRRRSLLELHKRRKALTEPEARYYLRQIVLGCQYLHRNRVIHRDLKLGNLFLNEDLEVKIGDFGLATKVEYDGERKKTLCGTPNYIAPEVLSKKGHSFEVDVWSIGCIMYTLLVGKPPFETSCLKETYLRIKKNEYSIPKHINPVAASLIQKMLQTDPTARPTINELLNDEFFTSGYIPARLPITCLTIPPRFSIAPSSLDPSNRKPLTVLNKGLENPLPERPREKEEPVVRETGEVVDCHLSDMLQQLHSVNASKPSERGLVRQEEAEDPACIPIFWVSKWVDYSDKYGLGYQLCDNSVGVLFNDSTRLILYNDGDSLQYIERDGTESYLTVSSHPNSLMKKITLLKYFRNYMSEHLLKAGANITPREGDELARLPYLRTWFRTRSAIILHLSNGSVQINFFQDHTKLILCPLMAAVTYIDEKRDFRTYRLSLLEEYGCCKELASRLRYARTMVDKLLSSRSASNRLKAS
HP1b chromo inh: HTS for Inhibitors of HP1-beta Chromodomain Interactions with Methylated Histone Tails; Chromobox protein homolog 1 (Homo sapiens), P83916; AlphaScreen HP1-beta / biotin-H3K9me3 peptide binding; Potency, µM (top dose mostly 114 µM), for inactives: top-dose activity change, negative = inhibition, most hits filed as inhibitors; 0.56% of 390,000 active; AID 540317, 2011; also: nearly all actives have a fitted effect of over 70% in size
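HP1-beta protein (50 nM final) preincubated 30 min at room temperature with biotinylated H3(1-18)K9me3 peptide (50 nM) in PBS pH 7.4, 0.01% Tween-20, then compound added for 30 min. AlphaScreen streptavidin donor/nickel chelate acceptor beads (10 ug/mL final), 30 min dark, luminescence read.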
Sfp PPTase inh: qHTS Assay for Inhibitors of Bacillus subtilis Sfp phosphopantetheinyl transferase (PPTase); AID 1490, 2009; 4'-phosphopantetheinyl transferase ffp (Bacillus subtilis), Q9F4F7; 3.5% of 310,000 active; Potency, µM, for the others: largest response in the series, negative = inhibition, usual class: inhibitors; Biochemical Sfp PPTase activity, qHTS;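 also: the enzyme is Sfp with the accession as filed and its product quenches rhodamine fluorescence; 0% = enzyme reaction without inhibitor and -100% = no enzyme wells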
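Buffer: 50 mM Hepes-Na pH 7.6, 10 mM MgCl2, 0.01% Nonidet P-40, 0.01% BSA. Enzyme 15 nM, pre-exposed to compound 15 min; substrates then added and fluorescence change tracked over 30 min.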
BAZ2B block: qHTS Assay for Inhibitors of BAZ2B; 4.4% of 360,000 active; AlphaScreen BAZ2B-H3K14Ac peptide displacement; Bromodomain adjacent to zinc finger domain protein 2B (Homo sapiens), Q9UIF8; Potency, µM (top dose mostly 114 µM), for the others: at the highest dose activity change, negative = inhibition, actives largely listed as inhibitors; also: % is scaled to controls: 0 for no effect and ±100 for the full control effect; nearly all actives have a fitted effect of over 60% in size
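Multi-concentration screen (max 110 uM) measuring displacement of acetylated histone H3 peptide from BAZ2B by AlphaScreen, using 50 nM protein, 50 nM peptide and 10 ug/mL streptavidin donor plus Ni-chelate acceptor beads.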
Active calls of the source: *; ? = inconclusive; / = not tested or not shown; [ ] = dose if it differs, or a comment. This is a sample that favours compounds with a hit; in the whole collection about 12% have one here. Calls follow the shape of the dose curve; as a rule, active = well fitted curve in the direction sought with a large enough effect; inconclusive = small, poorly fitted or top-dose-only effect, or another doubt; inactive = no such curve, though single readings can be large; an effect the other way counts as inactive or inconclusive. Potency is read from the fitted curve at half-maximal effect.

SMILES	JMJD2A Tudor	G9a block	PLK1 PBD block	HP1b chromo inh	Sfp PPTase inh	BAZ2B block
Cc1cccc(-c2nnc(SCC#N)n2C)c1	-10%	/	27µM*	63%	21%	2%
Cc1cc(O)c(C(C)C)cc1N=Nc1ccccc1C(=O)O	?	40µM*	-4%	?	6%	?
Cc1ccc(C(=O)OCC(=O)NC2CCCC(C)C2C)cc1S(=O)(=O)N1CCCCC1 (centres undefined)	-15%	2%[12.7 µM]	1%	34%	/	-4%
COc1ccc2oc(C(=O)Nc3nc(-c4ccccn4)cs3)c(C)c2c1	-22%	50µM*	-10%	10%	/	0%
C[C@H](CO)N1C[C@H](C)[C@@H](CN(C)C(=O)Nc2ccc(F)cc2)Oc2ccc(NS(C)(=O)=O)cc2C1=O	-2%	/	4%	30%	/	/
O=C(CN1CCN(c2ccccc2)CC1)Nc1ccccc1Cl	-10%	-40%	0%	27%	-1%	?
COC(CN(C)C(=O)C1CCC(CNS(=O)(=O)c2ccccc2)CC1)OC (centres undefined)	-9%	-2%	-5%	26%	14%	4%
CCOc1ccccc1C1C(C(=O)Nc2ccccc2)=C(C)Nc2nc(SCC(=O)c3ccc(C)cc3)nn21 (centres undefined)	-24%	9%[59 µM]	/	7%	/	-22%
CCCOC1(NC(=O)c2ccccc2)C(C)=CC(=O)C=C1C	?	12%[12.7 µM]	-24%	?	56µM*	-6%
Cc1c(O)ccc(/C(Cc2ccc3ccccc3n2)=N\N)c1O	?	8.9µM*	9%	10%	12%	?
S=c1[nH]nc(-c2ccccn2)n1/N=C/c1ccc(Cl)cc1	5.6µM*	2.2µM*	-27%	0%	11%	18µM*
Brc1ccc(CSc2nnc(-c3ccco3)o2)cc1	76%	83%	6%	140%	56µM*	68%
Cc1ccc(C)c(S(=O)(=O)Nc2cc(SCC(=O)O)c(O)c3ccccc23)c1	40µM*	1.1µM*	1.5µM*	?	3.5µM*	20µM*
Cc1ccc(NC(=O)Cn2cc(S(=O)(=O)c3ccccc3)c(=O)c3cc4c(cc32)OCO4)cc1	-13%	?	/	22%	/	?
O=C1CCC[C@H]2c3[nH]c4ccccc4c3CCN12	-18%	/	-2%	2%	/	/
Cc1ccc(F)cc1NC(=O)C1C2CCC(O2)C1C(=O)O (centres undefined)	-24%	79µM*	4%	19%	7%	25%
COc1ccc(C/C(C)=N/NC(=S)Nc2ccccc2)cc1	-34%	?	?	27%	?	-10%
Cc1cc2cc(CNC(=O)c3ccc(Br)o3)ccc2n1C	56µM*	-110%[59 µM]	-18%	-24%	28µM*	35µM*
O=C1c2oc3ccccc3c(=O)c2C(c2cccc(O)c2)N1CCCN1CCOCC1 (centres undefined)	-10%	89µM*	-25%	22%	-13%	11%
CCn1c(SCC(=O)Nc2ccccc2)nc2c1c(=O)n(C)c(=O)n2C	1%	9%[59 µM]	-3%	61%	16%	3%
COC(=O)CN1C(=O)COc2ccc(S(=O)(=O)NCc3ccccc3)cc21	-7%	8%[59 µM]	-2%	41%	14%	-3%
CCOC(=O)COn1c(=O)c(-c2cccs2)[n+]([O-])c2ccccc21	-16%	?	?	22%	10µM*	?
CCOC(=O)CSc1nnc(N)s1	56µM*	18µM*	-9%	18%	-2%	-4%
COc1ccc(-n2nc([N+](=O)[O-])c(=NCCC3=CCCCC3)n2O)cc1	40µM*	32µM*	-2%	45µM*	-6%	20µM*
S=c1[nH]c(-c2ccccc2)cn1/N=C/c1ccccc1Br	-27%	2.5µM*	-17%	-11%	-2%	?
SMILES	JMJD2A Tudor	G9a block	PLK1 PBD block	HP1b chromo inh	Sfp PPTase inh	BAZ2B block
Cc1ccc(NS(=O)(=O)c2ccc3c(c2)CCC(=O)N3)cc1F	-26%	/	/	/	/	/
c1ccc(-c2ccc(OCCCn3cncn3)cc2)cc1	-14%[11.4 µM]	?	-14%	?	-25%	56µM*
O=C(CSc1nnc2ccccn12)c1ccc2c(c1)OCCO2	-10%	40µM*	-22%	49%	9%	-4%
CN1CCN(CC(O)COc2ccc(OCC(O)CN3CCN(C)CC3)cc2)CC1 (centres undefined)	-7%[57.1 µM]	-6%[59 µM]	-7%	14%	-5%	-5%
CCOc1cc(CNCCSc2nnnn2-c2ccccc2)cc(Cl)c1OC	-9%	-1%[59 µM]	/	94%	/	21%
CCOc1ccccc1NC(=O)C(c1ccccc1)N1Cc2ccccc2C1=O (centres undefined)	-19%	5%[59 µM]	/	20%	/	-8%
COc1ccc(/C=N/NC(=O)c2ccncc2)c(OC)c1	-8%	-17%	-4%	50%	4%	3%
Cc1ccc(C(=O)C(C)OC(=O)Cn2[nH]c(=O)c3ccccc3c2=O)cc1C (centres undefined)	-27%	-3%	-19%	21%	-1%	-24%
Cc1cc(C)nc(SCc2nc3ccccc3n2C)n1	-3%	-28%	-3%	61%	2%	-6%
O=C(O)CCN1C(=O)/C(=C\c2ccncc2)SC1=S	-1%	56µM*	0%	33%	?	-23%
O=C(/C=C/c1ccco1)Nc1ccc2nn(-c3ccccc3)nc2c1	-19%	?	-4%	9%	?	-35%
O=C(N/C(=C\c1ccccc1)C(=O)N1CCCCCC1)c1ccccc1	?	2%	30µM*	?	18%	-3%
O=C(CSC1=NS(=O)(=O)c2ccccc2N1)Nc1nccs1	-16%	-41%	-19%	15%	/	-9%
Cc1cc(C)cc(OCC(=O)N2CCC(c3nc4ccccc4o3)CC2)c1	-14%	-3%[59 µM]	/	22%	/	3%
O=C(CCCc1ccccc1)Nc1ccc(Br)cc1F	?	-149%	6.7µM*	7%	14%	-24%
Cc1ccccc1Nc1c(-c2ccc(Cl)s2)nc2ccccn12	-13%	/	/	12%	/	/
O=C(NCCCSc1ccccc1)c1cccnc1	2%	28µM*	-2%	37%	15%	-35%
COc1ccccc1NS(=O)(=O)c1cc(NC(=O)c2cccs2)ccc1N1CCCC1	?	1.6µM*	5.3µM*	?	20µM*	-38%
Nc1ccc(-n2cc(-c3ccccc3)[nH]c2=S)cc1	?	7.9µM*	-4%	-4%	35µM*	-34%
